The values that follow come from PubChem BioAssay AID1051 (The Scripps Research Institute Molecular Screening Center, 2008).

Out of some 99,000 compounds screened, about 340 (0.34%) were called active. The full list was thinned out, with actives kept by preference. Unmarked numbers belong to inactive results. Rule as the data show it: active = TR-FRET ratio above about 2300; inactive = the rest.

The nature of this test: signal artefacts in PPARgamma/SRC-1 readout – biochemical, TR-FRET emission ratio, artefact control for PPARgamma SRC-1 recruitment agonists, primary screen (AID 1051). To be noted: TR-FRET detection artefact counter-screen, at 8 µM, hits give high values. For orientation: In TR-FRET formats the signal depends on donor and acceptor labels being close together.
Consider `O=C(Nc1cccnc1)c1ccc(Cl)cc1[N+](=O)[O-]`, for which the TR-FRET ratio is 2040.

On to `Cc1cccc(OCc2ccc(C(=O)Nc3ccc(F)cc3)cc2)c1`, for which the TR-FRET ratio is 1720.

As to `CC(=O)N/N=C(\C)c1ccc(Br)cc1Br`, the TR-FRET ratio is 1740.

For the molecule `CCN(CCn1cccn1)C(=O)CC1C(=O)NCCN1Cc1cccc(OC)c1OC` (centres undefined), the TR-FRET ratio is 1620.

With `CCCC(=O)OCC(=O)Nc1cc(Cl)ccc1[N+](=O)[O-]`, the TR-FRET ratio was 1580.

Consider `O=C(CO/N=C/c1ccc(OC(F)F)cc1)NCc1ccc(F)cc1`, for which the TR-FRET ratio was 1970.

Regarding `CNc1[nH]ncc1[N+](=O)[O-]`, the TR-FRET ratio was 1620.

In the case of `Cc1nc(N2CCOCC2)c2c(C)c(C(=O)Nc3ccc(C(F)(F)F)cc3)sc2n1`, the TR-FRET ratio was 1820.

On to `CCN(CCCNC(=O)CSc1cc(=O)n(C)c2cc(Cl)ccc12)Cc1ccccc1`, for which the TR-FRET ratio was 3020 (active).

Consider `Cc1cccc(-c2nc3ccccc3c(=O)n2NC(=O)Cc2ccc(Cl)cc2)c1`, for which the TR-FRET ratio is 1630.

For `COc1cccc(NC(=O)c2ccc(S(=O)(=O)N(C)C)cc2)c1`, the TR-FRET ratio was 1680.

In the case of `CC(=O)N(CCCN(C)C)c1nc2ccc(C)cc2s1`, the TR-FRET ratio was 2080.

Take `Cc1cc(NC(=O)CSc2nc3c(cc2C#N)CCCCC3)no1`: the TR-FRET ratio is 1930.

`O=C(NCc1cccs1)c1cc(-c2ccccn2)nc2ccc(Br)cc12`: the TR-FRET ratio is 2520 (active).

On to `Cc1ccc(C2NC(C(=O)O)CS2)cc1` (centres undefined), for which the TR-FRET ratio was 1760.

For the molecule `C=CCc1cccc2cc(C(=O)NC3CCCC3)c(=O)oc12`, the TR-FRET ratio is 1900.

Consider `Cc1cc(C)nc(/N=C2\NC(=O)CC(C(=O)O)N2c2ccc(Cl)cc2Cl)n1` (centres undefined), for which the TR-FRET ratio is 1900.

Regarding `COCc1c(C(=O)N/N=C/C2CC=CCC2)nnn1-c1nonc1N` (centres undefined), the TR-FRET ratio was 1650.

`CNS(=O)(=O)c1ccc(N2CCCC2=O)c([N+](=O)[O-])c1`: the TR-FRET ratio is 1690.

As to `O=C(NNC1=C(C(=O)C(F)(F)F)CCC1)c1ccncc1`, the TR-FRET ratio is 1980.

`OCC1(CCc2ccccc2)CCN(Cc2ccc3nsnc3c2)CC1`: the TR-FRET ratio was 2510 (active).

As for `Cc1coc(C)c1C(=O)CC1(O)C(=O)N(C)c2ccc(Cl)cc21` (centres undefined), the TR-FRET ratio is 1870.

In the case of `COc1ccc(NC(=S)N2CCCC(CO)C2)c(OC)c1` (centres undefined), the TR-FRET ratio is 1690.

`CCNc1ccc(C(=O)OCC(=O)N2c3ccccc3NC(=O)C2(C)C)cc1[N+](=O)[O-]`: the TR-FRET ratio was 1810.

Take `COc1ccc(C)cc1NC(=S)Nc1ccccc1SC`: the TR-FRET ratio is 1550.

As for `Clc1cccc(-c2nc(NCC3CCCO3)c3ccccc3n2)c1` (centres undefined), the TR-FRET ratio is 1630.

`O=C(COC(=O)c1cc(-c2cccs2)nn1-c1ccccc1)Nc1cc([N+](=O)[O-])ccc1Cl`: the TR-FRET ratio is 2060.

On to `CSc1c(SCc2ccccc2)cnn(Cc2ccccc2)c1=O`, for which the TR-FRET ratio is 2320 (active).

As for `CCOCCCNC(=S)N1CCC(NC(=O)C2CCCCC2)CC1`, the TR-FRET ratio is 1730.

Take `O=C(Nc1ccncc1)c1cc(-c2ccccn2)nc2ccc(Br)cc12`: the TR-FRET ratio is 1860.

As to `COc1ccc(/C=C(\C#N)C(=O)ONC2=NCCCCC2)cc1`, the TR-FRET ratio was 1820.

With `CCN(CC)c1ccc(C(=O)c2cnc(/N=C/N(C)C)s2)cc1`, the TR-FRET ratio was 1790.

Turning to `CCn1c(=O)cc(SCC(=O)NCCC2=CCCCC2)c2ccccc21`, the TR-FRET ratio is 2120.

For the molecule `CCN(C(=O)COc1cccnc1[N+](=O)[O-])C1CCS(=O)(=O)C1` (centres undefined), the TR-FRET ratio was 1750.

Regarding `CCN(CC)P(=O)(Nc1ccc(SC(F)F)cc1)c1ccc(N(C)C)cc1NC(=O)c1ccco1` (centres undefined), the TR-FRET ratio is 1800.

Take `O=C(CO/N=C/c1ccccc1OC(F)F)NC1CCCC1`: the TR-FRET ratio is 2060.

Turning to `CC(C)CC(CC(C)C)=NNC(=O)c1ccc(CSc2nncn2C)cc1`, the TR-FRET ratio was 1890.

Regarding `Cc1sc2nc(CC(N)=O)[nH]c(=O)c2c1-c1ccccc1`, the TR-FRET ratio is 1690.

As for `Cc1cc(NC(=O)COC(=O)c2ccc(F)c(S(=O)(=O)N3CCOCC3)c2)no1`, the TR-FRET ratio was 1740.

As for `CC(C)n1c(=O)[nH]c2cc(C(=O)Nc3ccccc3)ccc21`, the TR-FRET ratio was 1850.

`CN(C)c1ccc(N/C=C/C(=O)C(F)(F)F)cc1`: the TR-FRET ratio is 2320 (active).

Take `CCc1ccc(CN(C)C(=O)CCc2nnc(-c3ccc(-c4ccccc4)cc3)o2)nc1`: the TR-FRET ratio is 1540.

For the molecule `Cc1ccccc1CC1(CO)CCCN(Cc2ccc3c(c2)OCCO3)C1` (centres undefined), the TR-FRET ratio was 1710.

As to `Cc1nc2ccc(NC(=S)N3CCC(C)CC3)cc2nc1C`, the TR-FRET ratio is 1940.

As to `CN(C)C(=O)N1CCNCC1`, the TR-FRET ratio is 1920.

Consider `CC1CCCCC1NC(=O)COC(=O)Cc1ccc(Br)cc1` (centres undefined), for which the TR-FRET ratio is 1500.

As for `C=CCn1c(=NC(=O)c2cccs2)sc2cc(NC(C)=O)ccc21`, the TR-FRET ratio was 2340 (active).

For `CCCOc1ccc(N/C=C/C(=O)C(C)(C)C)cc1`, the TR-FRET ratio was 1770.

As to `CCN(CC)Cc1nc2sc(C)c(C)c2c(=O)[nH]1`, the TR-FRET ratio is 1970.

Regarding `Cc1ccc(N2C(=O)C(NC(=O)c3c(F)cccc3F)(C(F)(F)F)C3=C2CC(C)(C)CC3=O)cc1` (centres undefined), the TR-FRET ratio is 1770.

With `CCOc1c(CNCc2ccc(C(=O)O)cc2)cccc1OC`, the TR-FRET ratio is 1910.

Take `C/C(=N/OC(=O)c1cccc(C(F)(F)F)c1)c1cnccn1`: the TR-FRET ratio is 1580.

`C/C(CC(=O)Nc1cccc(F)c1)=N\NC(=O)C(=O)NC1CCCCC1`: the TR-FRET ratio is 1840.

For `CCOc1ccc(N(CC(=O)NCCc2ccc(OC)cc2)S(C)(=O)=O)cc1`, the TR-FRET ratio is 1790.

`Cc1ccc(N2C(=O)C(CC(=O)Nc3cccc(F)c3)N(CCc3ccncc3)C2=O)cc1` (centres undefined): the TR-FRET ratio was 1810.

For the molecule `O=C(Nc1ccccc1)N1CCN(C(=O)Nc2ccccc2)CC1`, the TR-FRET ratio is 1700.

For the molecule `COc1ccc(-n2nnnc2SCC(=O)NCc2cccs2)cc1`, the TR-FRET ratio was 1830.

On to `Cc1ccc2nc(-c3cccc(Br)c3)cc(C(=O)Nn3cnnc3)c2c1`, for which the TR-FRET ratio was 1660.

Regarding `Cc1ccccc1CN(c1ccc(C(=O)NCC2CCCO2)cc1)S(C)(=O)=O` (centres undefined), the TR-FRET ratio was 1760.
